In the supplement of paper PMC7801607:

Legend:
[1] = tested on: CHO; assay: % viability of CHO cells (MTT); higher = less toxic; details: 48 h
How it was run: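 For 48 h, attached CHO cells (10^6 cells/well, 200 µL, seeded the night before) were kept in fresh medium carrying compound at 2 or 20 µM. A colorimetric tetrazolium (MTT) assay then gave survival as percent viability versus untreated cells.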

[2] = tested on: HepG2-A16-CD81; assay: % inhibition of HepG2 viability (CellTiter-Glo); higher = more toxic; details: 5 µM
[3] = tested on: Plasmodium falciparum NF54 stage IV/V gametocytes; assay: % inhibition of gametocyte viability (PrestoBlue); higher = more inhibition; details: 48 h
How it was run: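 Stage IV/V NF54 gametocytes at 2% gametocytaemia and 5% haematocrit (100 µL/well) were treated with compound at 1 or 5 µM and incubated for 48 h at 37 °C under stationary, hypoxic conditions. PrestoBlue (10 µL) was then added for 2 h, and fluorescence at 612 nm was read on 70 µL of transferred supernatant. Percent inhibition of gametocyte viability was normalised to vehicle and kill controls within one run.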

[4] = tested on: Plasmodium falciparum NF54 asexual blood stage; assay: % inhibition of asexual blood stage proliferation (pLDH); higher = more inhibition; details: 72 h
How it was run: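 Plasmodium falciparum NF54 ring-stage cultures (1% haematocrit, 2% parasitaemia) were incubated with compound at 2 or 20 µM for 72 h at 37 °C under 4% CO2, 3% O2 and 93% N2. Survival was read at 620 nm with the parasite lactate dehydrogenase assay. Results were reported as percent inhibition of asexual proliferation relative to controls.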

[5] = tested on: Plasmodium falciparum NF54 stage IV/V gametocytes; assay: % inhibition of gametocyte viability (ATP bioluminescence); higher = more inhibition; details: 24 h
How it was run: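 Stage IV/V NF54 gametocytes from density gradients (30,000 per well, 96-well plates) were incubated with compound at 1 or 5 µM for 24 h at 37 °C. A single run supplied percent inhibition of gametocyte viability, based on ATP measured with Promega BacTiter Glo and normalised to control wells.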

[6] = tested on: Plasmodium falciparum NF54 stage IV/V gametocytes; assay: % inhibition of gametocyte viability (luciferase reporter); higher = more inhibition; details: 48 h
How it was run: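 Stage IV/V gametocytes of the NF54-Pfs16-GFP-Luc line (2% gametocytaemia, 2% haematocrit) were exposed to compound at 1 or 5 µM. Incubation was 48 h at 37 °C, stationary and hypoxic. Luminescence was read on 30 µL lysate plus 30 µL Promega luciferin substrate on a GloMax-Multi+ reader with 10 s integration. Percent inhibition was normalised to DMSO and kill controls from a single run.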

[7] = tested on: Plasmodium berghei ANKA liver stage in HepG2-A16-CD81; assay: % inhibition of liver stage parasite viability (luciferase); higher = more inhibition; details: 5 µM; 48 h
Method: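 Single-concentration screen of the MMV Pandemic Response Box. P. falciparum NF54 asexual blood stages: pLDH assay, 72 h at 37 °C, 2 and 20 µM, n=2. Stage IV/V gametocytes (NF54): luciferase reporter (NF54-Pfs16-GFP-Luc, 48 h), ATP bioluminescence (24 h) and PrestoBlue (48 h) at 1 and 5 µM, n=1. P. berghei liver stage (luciferase in HepG2-A16-CD81, 48 h post infection) at 5 µM, n=4. All normalised to DMSO and kill controls as % inhibition.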
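For % inhibition of HepG2 viability (CellTiter-Glo) in this document: HepG2-A16-CD81 hepatoma cells plated as in the liver-stage assay but without sporozoites, with DMSO wells as negative and 25 µM puromycin as positive control.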

| SMILES | % viability of CHO cells ([1]; 2 µM) [%] | % viability of CHO cells ([1]; 20 µM) [%] | % inhibition of HepG2 viability [2] [%] | % inhibition of gametocyte viability ([3]; 1 µM) [%] | % inhibition of gametocyte viability ([3]; 5 µM) [%] | % inhibition of asexual blood stage proliferation ([4]; 2 µM) [%] | % inhibition of asexual blood stage proliferation ([4]; 20 µM) [%] | % inhibition of gametocyte viability ([5]; 1 µM) [%] | % inhibition of gametocyte viability ([5]; 5 µM) [%] | % inhibition of gametocyte viability ([6]; 1 µM) [%] | % inhibition of gametocyte viability ([6]; 5 µM) [%] | % inhibition of liver stage parasite viability [7] [%] |
| --- | --- | --- | --- | --- | --- | --- | --- | --- | --- | --- | --- | --- |
| CCCCC(CC)CNC(=N)NC(=N)NCCCCCCNC(=N)NC(=N)NCC(CC)CCCC (stereo not drawn) | 101 | 124 | 57.5 | 44.5 | 79.2 | 92.1 | 87.5 | 66.4 | 93.8 | 98.7 | 100 | 74 |
| CN(C)c1[nH]c(=O)ncc1F | 111 | 104 | 11.9 | < 0 | < 0 | -4.48 | 8.8 | 2.44 | < 0 | < 0 | < 0 | 26.1 |
| Cc1cc(NS(=O)(=O)c2ccc(-c3ccc(F)cc3F)cc2)no1 | 95.4 | 116 | 1.14 | 2.55 | 66.2 | -0.00494 | -3.92 | 0.517 | < 0 | < 0 | < 0 | 43.5 |
| COc1cc(Cc2cc(N)nc(N)n2)cc(OC)c1OC | 107 | 103 | 4.91 | < 0 | < 0 | 43.4 | 50.8 | < 0 | < 0 | < 0 | < 0 | 81.6 |
| NNC(=O)c1ccncc1 | 94.3 | 96.5 | 8.54 | < 0 | 4.24 | 40.1 | 71.2 | < 0 | < 0 | 17.1 | < 0 | 22.9 |
| COC1CC2CCC(C)C(O)(O2)C(=O)C(=O)N2CCCCC2C(=O)OC(C(C)CC2CCC(OCCO)C(OC)C2)CC(=O)C(C)/C=C(\C)C(O)C(OC)C(=O)C(C)CC(C)/C=C/C=C/C=C/1C (stereo not drawn) | 92.8 | 106 | 1.51 | < 0 | 4.18 | 26.6 | 90.3 | 2.16 | 37.2 | 15 | 4.08 | 0.0625 |
| Nc1nc(NC2Cc3ccc(F)cc3C2)nc(N2CCCCC2)n1 (stereo not drawn) | 96 | 79.3 | 2.58 | 28.3 | 55.5 | 26.7 | 91 | 5.3 | < 0 | < 0 | 7.28 | 23.6 |
| NC1C2CC3CC(C2)CC1C3 (stereo not drawn) | 78.9 | 70.3 | -1.51 | 21.5 | 18.1 | 76.1 | 43.4 | 6.86 | 5.87 | 9.54 | 9.98 | 9.47 |
| Cn1cncc1[C@@](N)(c1ccc(Cl)cc1)c1ccc2c(c1)c(-c1cccc(Cl)c1)cc(=O)n2C | 94.8 | 47.9 | 31.9 | 21.7 | 31.8 | 51.2 | 75.9 | 15.7 | 16.3 | 0.69 | < 0 | 60.7 |
| OCCC#Cc1nc(-c2ccc(F)cc2)c(-c2ccncc2)n1CCCc1ccccc1 | 107 | 83 | 5.38 | < 0 | 30.5 | 15.3 | 83 | 1.66 | 8.02 | 5.66 | 32.2 | 36.6 |
| CC1=C(/C=C/C(C)=C/C=C/C(C)=C/C(=O)Nc2ccc(O)cc2)C(C)(C)CCC1 | 118 | 102 | 4.42 | < 0 | < 0 | 33.3 | 90 | < 0 | < 0 | < 0 | < 0 | 13.4 |
| Cc1nc(-c2ccc(C3N(C)c4ccc(F)cc4C(=O)N3c3ccccc3)s2)cs1 (stereo not drawn) | 97.8 | 95.9 | 12.5 | < 0 | -0.427 | 15.3 | 72.5 | < 0 | < 0 | < 0 | < 0 | 31.9 |
| CCCCSc1nc(N)c2[nH]c(=O)c(=O)n(Cc3ccccc3)c2n1 | 114 | 55.2 | 4.02 | 1.71 | 21.9 | 14.9 | 14.6 | < 0 | < 0 | < 0 | < 0 | -9.6 |
| O=C(O)CCNC(=O)c1ccccc1 | 112 | 60.6 | -2.32 | < 0 | -0.209 | 25.9 | 15.9 | < 0 | < 0 | < 0 | 6.13 | 16 |
| Cc1nc2ccc(Oc3ccccc3)cc2c2c1CCN2CCc1ccccc1 | 77.5 | -1.21 | 2.52 | 1.5 | 60 | 75.9 | 110 | 20.1 | 93.2 | 33 | 63.3 | 27 |
| COc1ccc(NC(=O)CC2Sc3ncnn3C2=O)cc1 (stereo not drawn) | 99.9 | -0.591 | 10.8 | < 0 | 2.6 | 29.9 | 26.3 | 0.572 | 16.9 | < 0 | 15.3 | 34.5 |
| O=C(CCCC(F)(F)F)N1CCC(c2nc(-c3nccs3)no2)CC1 | 113 | 105 | 8.03 | -0.494 | 2.08 | 7.54 | 19.8 | 0.351 | < 0 | < 0 | 8.02 | -0.37 |
| CC1CN(c2ncnc3c2c(-c2ccccc2)cn3-c2ccc(F)cc2)CC(C)O1 (stereo not drawn) | 82.6 | 122 | 6.07 | 17.3 | 1.77 | 75.6 | 95.5 | < 0 | < 0 | < 0 | < 0 | 37.1 |
| O=[N+]([O-])c1cn2c(n1)OC[C@@H](OCc1ccc(OC(F)(F)F)cc1)C2 | 92.7 | 84.4 | 10.7 | < 0 | < 0 | 0.354 | 10.1 | < 0 | < 0 | < 0 | 3.32 | 31.5 |
